Compounds without any hit were thinned out: in the full panel of roughly 79,000, 15% have a hit. Activity calls are given as the source filed them. No stated cut-off is given here; in the data, active means growth inhibition above about 70%; inactive means the rest.
Legend:
[1] = NCI Yeast Anticancer Drug Screen. Data for the rad50 strain (AID 155);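 further: 0% = growth of vehicle-only cultures of the same strain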; conditions: S. cerevisiae rad50 strain growth inhibition; at 50.0 µM; active compounds read high
In short: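 Yeast carrying a defined DNA repair defect were exposed to test compounds, and growth was compared with vehicle-treated controls to give percent inhibition.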

[2] = NCI Yeast Anticancer Drug Screen. Data for the mec2-1 strain (AID 157); conditions: S. cerevisiae mec2-1 strain, at 50.0 µM, active compounds read high
In short: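 Mutant yeast (mec2-1) grown with compound; growth inhibition relative to vehicle control reported.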

[3] = NCI Yeast Anticancer Drug Screen. Data for the sgs1 mgt1 strain (AID 161);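 further: 0% = growth of cultures given vehicle only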; conditions: S. cerevisiae sgs1 mgt1 strain, at 50.0 µM, active compounds read high
In short: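 Yeast cells carrying a defined DNA-repair defect were exposed to test compounds. Growth inhibition was measured relative to vehicle-treated controls.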

[4] = NCI Yeast Anticancer Drug Screen. Data for the cln2 rad14 strain (AID 165);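 further: 0% = growth equal to vehicle treated cultures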; conditions: S. cerevisiae cln2 rad14 strain, at 50.0 µM, active compounds read high
In short: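 Readout is yeast growth inhibition versus vehicle-treated controls, using a strain with cln2 and rad14 alterations exposed to compound.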

[5] = NCI Yeast Anticancer Drug Screen. Data for the bub3 strain (AID 167); conditions: S. cerevisiae bub3 mutant strain, at 50.0 µM, active compounds read high
In short: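 Compounds were applied to a genetically altered yeast strain carrying a cell-cycle control defect. Growth inhibition was scored against vehicle-treated controls.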

[6] = NCI Yeast Anticancer Drug Screen. Data for the mlh1 rad18 strain (AID 175); conditions: S. cerevisiae mlh1 rad18 strain growth inhibition; at 50.0 µM; active compounds read high
In short: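 Genetically defined yeast (DNA repair-deficient) exposed to compounds; growth inhibition determined relative to vehicle.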

Measured: growth inhibition

c1ccc2c(c1)CCCC(N1CCOCC1)C2 (configuration not stated)
inactive: [1] 2.3% | [2] 2.7% | [3] 16.9% | [4] 11.1% | [5] -24.3% | [6] 15.9%

O=C1CCc2cc3c(cc21)OCO3
inactive: [1] 4.8% | [2] -33.8% | [3] -3.95% | [4] -9.35% | [5] 6.7% | [6] -6.15%

O=CC(O)C(O)C(O)C(O)C(=O)O.O=CC(O)C(O)C(O)C(O)C(=O)O.[NH-]C1CCCCC1[NH-].[Pt+2] (configuration not stated)
inactive: [1] -7.65% | [2] -9.8% | [3] 8.2% | [4] 4.25% | [5] 6.35% | [6] -41%

CONC(CC(=O)c1ccccc1)c1ccccc1 (configuration not stated)
inactive: [1] 23.4% | [2] 6.95% | [3] 5.75% | [4] 2.7% | [5] 14.2% | [6] 5.65%

CC1(C)OC2COC(c3[nH]nc4c(=O)[nH]c(=O)[nH]c34)C2O1 (configuration not stated)
inactive: [1] 1.1% | [2] -5.65% | [3] -26.9% | [4] -20.8% | [5] -64.3% | [6] -5%

Cc1ccc(S(=O)(=O)OCC23CCC(CO)(CC2)CC3)cc1
inactive: [1] 9.75% | [2] -2.45% | [3] -0.85% | [4] 15.7% | [5] 27.2% | [6] 14.2%

CN(C)CCOc1ccccn1
inactive: [1] 9.45% | [2] -27.4% | [3] -5.35% | [4] 7.75% | [5] -21.7% | [6] 0.3%

Nc1cc2c(cc1Br)-c1ccc(Cl)cc1C2=O
inactive: [1] 1.2% | [2] 5% | [3] 7.3% | [4] -54.4% | [5] 0% | [6] -0.5%

S=c1cc(S)sc2c1c(=S)sc1nc3ccccn3c(=S)c12
inactive: [1] -2.35% | [2] 28.6% | [3] 35.3% | [4] 18% | [5] 24.6% | [6] 45%

CCCCC(C)(O)CCC (configuration not stated)
inactive: [1] 5.8% | [2] -11.9% | [3] 0.5% | [4] 5.05% | [5] 7.3% | [6] -6.05%

CCN(CC)c1ccc(N=Nc2nc(Cl)c(/C=C3\C(=O)c4ccccc4C3=C(C#N)C#N)s2)c(NC(C)=O)c1
inactive: [1] 18% | [2] 5.1% | [3] 14.2% | [4] -38.6% | [5] -12.8% | [6] -17.6%

C[n+]1ccsn1
inactive: [1] -0.7% | [2] 3.05% | [3] -4.7% | [4] 37% | [5] -19.4% | [6] -10.4%

C=CCC1(C(=O)NC)c2ccccc2-c2ccccc21
inactive: [1] -8.85% | [2] -6.4% | [3] 1% | [4] -18.8% | [5] 43.1% | [6] -38.1%

[O-]c1c[n+](-c2cc(Cl)ccc2Cl)no1
inactive: [1] 11.2% | [2] 2.9% | [3] -3.4% | [4] 4.8% | [5] -1.4% | [6] 2.55%

NC(N)=Nc1ccccc1OC1OC(CO)C(O)C(O)C1O (configuration not stated)
inactive: [1] -12.4% | [2] 16.1% | [3] 2.55% | [4] -50.5% | [5] -7% | [6] -2.25%

C#CC(NC(C)(C)CC(C)(C)C)C(C)C (configuration not stated)
inactive: [1] 31.1% | [2] 4.25% | [3] 0.55% | [4] 6.8% | [5] 4.1% | [6] 12.2%

Cc1cc(-c2ccccc2)c(C#N)c(=O)[nH]1
inactive: [1] -4.5% | [2] 12.2% | [3] -10.8% | [4] -14.8% | [5] 3.65% | [6] -7.35%

O=c1cc(O)n2ncnc2[nH]1
inactive: [1] -4.3% | [2] -23.6% | [3] -21.8% | [4] 3.05% | [5] -12.6% | [6] 9%

COC(=O)CCc1c(C)[nH]c(C(=O)OC(C)(C)C)c1C
inactive: [1] -9.45% | [2] 9.3% | [3] -10.9% | [4] 14.9% | [5] -4.05% | [6] -3.05%

CCCNC(C)C(C)O (configuration not stated)
inactive: [1] -5.9% | [2] -16.4% | [3] -24.1% | [4] -16.3% | [5] -4.75% | [6] -10.9%

COc1cc(C2C(C(=O)NCc3ccccc3)=C(C)NC(C)=C2C(=O)NCc2ccccc2)ccc1O
inactive: [1] -27.1% | [2] -11.1% | [3] -23.9% | [4] -3.9% | [5] -7% | [6] -21.2%

O=C1C=C(c2ccccc2)C(O)(c2ccccc2)/C1=C/C=C/c1ccccc1 (configuration not stated)
inactive: [1] -3.55% | [2] -14.1% | [3] 6.5% | [4] -12.2% | [5] -5.2% | [6] -8.35%

O=C(O)c1[nH]c2ccccc2c(=O)c1-c1ccccc1
inactive: [1] 11.7% | [2] -31.5% | [3] 0.95% | [4] -14.3% | [5] 1.05% | [6] -19.4%

O=P(O)(c1ccccc1Br)c1ccccc1Br
inactive: [1] 43.5% | [2] 10.6% | [3] 28% | [4] 26.2% | [5] 4.65% | [6] 20.2%

CC(C)Cc1[nH]nc2c1C(=O)C(Nc1ccccc1)=CC2=O
inactive: [1] 22.5% | [2] 25.3% | [3] 12.6% | [4] -7.65% | [5] 2.75% | [6] 23.4%

CCOC(=O)c1c(-c2ccccc2)n2c3c(cccc13)CC2
inactive: [1] 6.85% | [2] -5.2% | [3] -6.05% | [4] 6.15% | [5] 6.55% | [6] 27.5%

O=C1C=C2SCCN2C(=O)C1
inactive: [1] -5.9% | [2] -33.8% | [3] -9.15% | [4] -2.85% | [5] -5.85% | [6] 14.9%

Cc1ccc(S(=O)(=O)/C(=C/c2ccccc2)CC(=O)c2ccccc2)cc1
inactive: [1] 9.05% | [2] 6.55% | [3] -22.1% | [4] -18.4% | [5] 11.1% | [6] 17%

COCCC(N)C(=O)O (configuration not stated)
inactive: [1] 6% | [2] -13.3% | [3] -15% | [4] -22.8% | [5] -11.6% | [6] 2.65%

CCc1cccc(CC)c1N1C(=O)C2C(C1=O)C1(Cl)C(Cl)=C(Cl)C2(Cl)C1(Cl)Cl (configuration not stated)
inactive: [1] 37.4% | [2] 50.6% | [3] 65.4% | [5] 61%
active: [4] 74.2% | [6] 87.6%

Cc1ccc(-c2cs/c(=N\N=C3/CSC(=O)N3Cc3ccccc3)n2-c2cccc(C)c2)cc1
inactive: [1] 24.4% | [2] 1.2% | [3] -11.2% | [4] -4.3% | [5] 4.1% | [6] 22.2%

O=C(CCCCC(=O)N1CCOCC1)N1CCOCC1
inactive: [1] -9.3% | [2] -21.9% | [3] -2.45% | [4] -19.6% | [5] 2.1% | [6] -9.4%

COc1cc2c(cc1OC)C(c1cc(OC)c(OC)c(OC)c1)C1(O)C(=O)OCC1(O)C2 (configuration not stated)
inactive: [1] 20.1% | [2] -8.25% | [3] 13.1% | [4] 21.8% | [5] 19.4% | [6] 20.2%

CC(=O)NC(CCCCNC(=O)NCCCl)C(=O)NCc1ccccc1 (configuration not stated)
inactive: [1] 3.3% | [2] -22.8% | [3] -2.85% | [4] 20.8% | [5] -12% | [6] -8.9%

Cc1ccc(C(C(=O)O)c2ccc(C)cc2)cc1
inactive: [1] 45.5% | [2] 2.25% | [3] 44.9% | [4] 27.4% | [5] 22.1% | [6] 29.2%

CN1C(=O)C2C=CC1c1ccccc12 (configuration not stated)
inactive: [1] -0.75% | [2] -3.95% | [3] -8.8% | [4] -37% | [5] -6.5% | [6] 2.55%

Cc1ccccc1N(CC1CO1)CC1CO1 (configuration not stated)
inactive: [1] 10.2% | [2] -18.1% | [3] -20.8% | [4] -19% | [5] -0.8% | [6] -3.25%

O=C(OCCN1C(=O)c2cccc3c(Br)ccc(c23)C1=O)OCc1ccccc1
inactive: [2] 48.5% | [3] 60.1% | [4] 49.4% | [5] 61.7%
active: [1] 86.2% | [6] 70.3%

Cc1cccc(CSc2nc(N)nc3ncn(C4CC(O)C(CO)O4)c23)n1 (configuration not stated)
inactive: [1] -20.9% | [2] 3.5% | [3] 10.7% | [4] -48.2% | [5] 2.05% | [6] -19.6%

CN(C)CCC1(C#N)CCCCC1
inactive: [1] 5.3% | [2] 23.3% | [3] 10.4% | [4] -19.3% | [5] 12.4% | [6] 1.65%

O=c1oc2ccc3ccccc3c2c2c1CCCCC2
inactive: [1] -13.9% | [2] -4.05% | [3] -14.8% | [4] -22.1% | [5] -8.05% | [6] -26.5%

Cn1nc(-c2ccccc2)c(-c2cc(-c3ccccc3)n[nH]2)c(N)c1=O
inactive: [1] 18.9% | [2] 12.4% | [3] 20.8% | [4] 7.9% | [5] 19.7% | [6] 22.9%

From PubChem BioAssay (NCI)
